Source: the supplement of paper PMC10849652
About 7,900 targets were measured; listed, in parts, are those with a hit and a random draw of the rest. About 0.6% of all pairs of compound and target were hits.

Legend:
Assay in all cases: log2 fold change, soluble protein after heating vs DMSO (PISA); higher = thermal stabilisation; K562 cells, 10 uM, 30 min; active = over 0.2 and 3.5 SD of the protein, either way, in both replicates (recomputed)
IRAK-1-4 Inhibitor I = compound: C1COCCN1CCN2C3=CC=CC=C3N=C2NC(=O)C4=CC(=CC=C4)[N+](=O)[O-] [IRAK-1-4 Inhibitor I]
Procedure, shortened: (§1)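 K562 cells at 2×10^6 cells/mL were given 10 μM compound for 30 min. Aliquots then went through 3 min of heating across 48°C-58°C, were pooled, and were extracted in PBS with 0.5% NP-40 at 4°C, and the supernatant after 21,000xg for 90 min was quantified by TMTpro 16plex LC-MS/MS with channel sums equalised. Thermal stability relative to control samples, from duplicates, is given as log2 fold change.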

ibrutinib = compound: C=CC(=O)N1CCC[C@@H](n2nc(-c3ccc(Oc4ccccc4)cc3)c3c(N)ncnc32)C1 [ibrutinib]
Procedure, shortened: as §1

[1] = compound: CC(=O)c1cnc2ccc(-c3cc(Cl)c(O)c(Cl)c3)nc2c1N[C@H]1CC[C@H](CN(C)C)CC1
Procedure, shortened: as §1

ralimetinib = compound: CC(C)(C)Cn1c(N)nc2ccc(-c3[nH]c(C(C)(C)C)nc3-c3ccc(F)cc3)nc21 [ralimetinib]
Procedure, shortened: as §1

[2] = compound: CC(C)(O)CC(=O)NCCn1ccc2ncnc(Nc3ccc(Oc4cccc(C(F)(F)F)c4)c(Cl)c3)c21
Procedure, shortened: as §1

[3] = compound: CC(C)C1=C2N=C(C=C(N2N=C1)NCC3=CC=CC=C3)NCCCCCCN
Procedure, shortened: as §1

[4] = compound: CC(C)C[C@@H](C=O)NC(=O)[C@H](CC(C)C)NC(=O)[C@H](CC(C)C)NC(=O)OCc1ccccc1
Procedure, shortened: as §1

pinometostat = compound: CC(C)N(C[C@H]1O[C@@H](n2cnc3c(N)ncnc32)[C@H](O)[C@@H]1O)[C@H]1C[C@@H](CCc2nc3cc(C(C)(C)C)ccc3[nH]2)C1 [pinometostat]
Procedure, shortened: as §1

[5] = compound: CC1=C(C(CC(=O)N1)C2=CC=C(C=C2)C(F)(F)F)C(=O)NC3=C(C=C4C(=C3)C=NN4)F
Procedure, shortened: as §1

[6] = compound: CC1=C(C2=C(C=C1)C(=O)C3=CC=CC=C3N2CCCN)C
Procedure, shortened: as §1

Measured: log2 fold change

PDIK1L (UniProt Q8N165)
UniProt Q8N165, sequence (Q8N165 whole entry, looked up): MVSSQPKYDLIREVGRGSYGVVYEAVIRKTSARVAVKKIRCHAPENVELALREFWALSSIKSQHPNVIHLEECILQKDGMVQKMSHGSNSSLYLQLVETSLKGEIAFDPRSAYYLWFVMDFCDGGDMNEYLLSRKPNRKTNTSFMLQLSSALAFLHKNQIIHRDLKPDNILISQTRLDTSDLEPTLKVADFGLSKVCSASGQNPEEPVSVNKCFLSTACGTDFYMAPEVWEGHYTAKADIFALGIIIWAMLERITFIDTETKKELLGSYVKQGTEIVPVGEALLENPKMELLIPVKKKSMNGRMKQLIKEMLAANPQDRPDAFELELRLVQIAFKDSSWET
inactive: IRAK-1-4 Inhibitor I -0.006 | ibrutinib -0.205 | ralimetinib -0.173 | [2] 0.032 | [3] -0.139 | [4] 0.091 | pinometostat -0.012 | [5] 0.052 | [6] -0.197
active: [1] -0.693

PPIL4 (UniProt Q8WUA2)
active: [1] -0.27
inactive: IRAK-1-4 Inhibitor I -0.102 | ibrutinib 0.013 | ralimetinib 0.101 | [2] 0.04 | [3] -0.114 | [4] -0.065 | pinometostat 0.055 | [5] 0.002 | [6] 0.066

PRKCQ (UniProt Q04759)
UniProt Q04759, sequence (Q04759 whole entry, looked up): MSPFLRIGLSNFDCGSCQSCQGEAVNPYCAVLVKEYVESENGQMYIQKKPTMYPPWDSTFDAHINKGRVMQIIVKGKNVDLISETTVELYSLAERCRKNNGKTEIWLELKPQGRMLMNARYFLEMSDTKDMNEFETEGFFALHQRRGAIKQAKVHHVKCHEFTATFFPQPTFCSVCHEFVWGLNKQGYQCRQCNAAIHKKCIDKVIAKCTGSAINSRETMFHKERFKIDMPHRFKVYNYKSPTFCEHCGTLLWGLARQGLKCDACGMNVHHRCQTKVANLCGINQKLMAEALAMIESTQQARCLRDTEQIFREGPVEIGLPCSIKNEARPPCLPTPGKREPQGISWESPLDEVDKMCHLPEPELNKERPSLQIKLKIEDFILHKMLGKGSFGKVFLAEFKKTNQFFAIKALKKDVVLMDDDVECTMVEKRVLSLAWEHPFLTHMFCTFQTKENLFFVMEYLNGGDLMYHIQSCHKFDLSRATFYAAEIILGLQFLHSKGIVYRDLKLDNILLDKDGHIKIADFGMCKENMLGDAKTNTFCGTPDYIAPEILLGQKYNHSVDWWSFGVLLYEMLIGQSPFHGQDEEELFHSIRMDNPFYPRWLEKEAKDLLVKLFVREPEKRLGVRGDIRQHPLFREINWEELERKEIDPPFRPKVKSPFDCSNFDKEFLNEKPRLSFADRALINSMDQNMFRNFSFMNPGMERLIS
active: [1] -2.02
inactive: IRAK-1-4 Inhibitor I 0.004 | ibrutinib -0.026 | ralimetinib -0.02 | [2] -0.037 | [3] -0.103 | [4] -0.011 | pinometostat 0.028 | [5] 0.024 | [6] 0.018

PTP4A2 (UniProt Q12974)
inactive: IRAK-1-4 Inhibitor I 0.019 | ibrutinib 0.16 | [1] 0.065 | ralimetinib 0.051 | [2] -0.051 | [3] 0.035 | [4] -0.157 | pinometostat -0.044 | [5] 0.191 | [6] -0.164

PSPC1 (UniProt Q8WXF1)
inactive: IRAK-1-4 Inhibitor I -0.097 | ibrutinib 0.002 | [1] -0.201 | ralimetinib -0.012 | [2] -0.024 | [3] -0.18 | [4] 0.048 | pinometostat -0.02 | [5] -0.042 | [6] 0.15

PCBP1 (UniProt Q15365)
UniProt Q15365, sequence (Q15365 whole entry, looked up): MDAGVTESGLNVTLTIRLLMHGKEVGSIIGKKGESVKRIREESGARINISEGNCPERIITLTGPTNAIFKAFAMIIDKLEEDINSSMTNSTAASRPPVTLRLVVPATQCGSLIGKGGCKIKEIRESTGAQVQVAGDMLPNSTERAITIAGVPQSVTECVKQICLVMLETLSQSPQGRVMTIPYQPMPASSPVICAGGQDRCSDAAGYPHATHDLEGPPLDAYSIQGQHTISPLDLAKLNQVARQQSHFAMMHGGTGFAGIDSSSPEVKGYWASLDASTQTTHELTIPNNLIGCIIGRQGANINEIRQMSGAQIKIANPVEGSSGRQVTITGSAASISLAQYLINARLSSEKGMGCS
inactive: IRAK-1-4 Inhibitor I 0 | ibrutinib -0.017 | [1] -0.005 | ralimetinib 0.058 | [2] -0.058 | [3] -0.118 | [4] -0.006 | pinometostat -0.003 | [5] 0.023 | [6] 0.039

PELO (UniProt Q9BRX2)
UniProt Q9BRX2, sequence (Q9BRX2 whole entry, looked up): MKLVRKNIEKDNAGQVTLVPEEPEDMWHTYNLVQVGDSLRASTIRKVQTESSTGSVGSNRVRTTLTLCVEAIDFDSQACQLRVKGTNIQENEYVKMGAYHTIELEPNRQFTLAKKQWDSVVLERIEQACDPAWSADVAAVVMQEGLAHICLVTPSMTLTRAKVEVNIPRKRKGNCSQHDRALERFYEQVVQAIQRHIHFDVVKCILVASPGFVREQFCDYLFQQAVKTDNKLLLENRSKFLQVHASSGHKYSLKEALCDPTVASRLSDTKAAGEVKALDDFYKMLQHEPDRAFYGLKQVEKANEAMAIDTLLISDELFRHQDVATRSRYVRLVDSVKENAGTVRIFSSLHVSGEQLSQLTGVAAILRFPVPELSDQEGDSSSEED
active: [3] -0.361
inactive: IRAK-1-4 Inhibitor I -0.073 | ibrutinib 0.071 | [1] -0.106 | ralimetinib 0.122 | [2] -0.128 | [4] 0.058 | pinometostat 0.201 | [5] 0.019 | [6] 0.088

PSMC6 (UniProt P62333)
UniProt P62333, sequence (P62333 whole entry, looked up): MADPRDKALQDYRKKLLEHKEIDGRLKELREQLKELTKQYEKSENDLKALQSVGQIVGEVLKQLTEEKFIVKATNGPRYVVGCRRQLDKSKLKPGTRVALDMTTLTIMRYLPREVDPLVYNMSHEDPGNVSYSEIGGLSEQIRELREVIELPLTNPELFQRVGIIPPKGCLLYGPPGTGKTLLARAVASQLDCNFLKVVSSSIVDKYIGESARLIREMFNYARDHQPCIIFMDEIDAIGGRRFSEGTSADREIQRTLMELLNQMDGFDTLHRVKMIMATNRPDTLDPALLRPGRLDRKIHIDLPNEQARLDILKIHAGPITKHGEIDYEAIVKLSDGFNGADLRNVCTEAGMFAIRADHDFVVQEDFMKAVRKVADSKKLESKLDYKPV
inactive: IRAK-1-4 Inhibitor I -0.026 | ibrutinib 0 | [1] 0.044 | ralimetinib 0.019 | [2] 0.093 | [3] 0.077 | [4] -0.206 | pinometostat 0.01 | [5] 0.075 | [6] -0.01

PSMD3 (UniProt O43242)
UniProt O43242, sequence (O43242 whole entry, looked up): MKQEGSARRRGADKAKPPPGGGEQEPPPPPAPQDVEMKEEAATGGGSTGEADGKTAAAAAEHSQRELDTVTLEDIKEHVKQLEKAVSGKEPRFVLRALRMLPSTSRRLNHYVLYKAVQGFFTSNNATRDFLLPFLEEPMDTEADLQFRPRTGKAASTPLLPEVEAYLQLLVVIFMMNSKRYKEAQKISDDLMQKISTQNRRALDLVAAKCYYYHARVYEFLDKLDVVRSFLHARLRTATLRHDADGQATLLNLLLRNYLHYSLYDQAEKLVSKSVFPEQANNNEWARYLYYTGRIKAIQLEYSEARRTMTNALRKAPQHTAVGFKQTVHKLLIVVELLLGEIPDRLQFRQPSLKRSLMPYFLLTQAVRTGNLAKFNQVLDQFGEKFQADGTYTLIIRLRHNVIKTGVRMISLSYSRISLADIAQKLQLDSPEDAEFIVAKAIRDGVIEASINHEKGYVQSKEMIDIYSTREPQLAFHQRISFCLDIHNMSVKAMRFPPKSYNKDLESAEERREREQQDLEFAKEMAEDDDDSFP
inactive: IRAK-1-4 Inhibitor I -0.025 | ibrutinib -0.031 | [1] 0.044 | ralimetinib 0.023 | [2] -0.033 | [3] 0.01 | pinometostat 0.067 | [5] 0.016 | [6] 0.039
active: [4] -0.22

PML (UniProt P29590)
UniProt P29590, sequence (P29590 whole entry, looked up): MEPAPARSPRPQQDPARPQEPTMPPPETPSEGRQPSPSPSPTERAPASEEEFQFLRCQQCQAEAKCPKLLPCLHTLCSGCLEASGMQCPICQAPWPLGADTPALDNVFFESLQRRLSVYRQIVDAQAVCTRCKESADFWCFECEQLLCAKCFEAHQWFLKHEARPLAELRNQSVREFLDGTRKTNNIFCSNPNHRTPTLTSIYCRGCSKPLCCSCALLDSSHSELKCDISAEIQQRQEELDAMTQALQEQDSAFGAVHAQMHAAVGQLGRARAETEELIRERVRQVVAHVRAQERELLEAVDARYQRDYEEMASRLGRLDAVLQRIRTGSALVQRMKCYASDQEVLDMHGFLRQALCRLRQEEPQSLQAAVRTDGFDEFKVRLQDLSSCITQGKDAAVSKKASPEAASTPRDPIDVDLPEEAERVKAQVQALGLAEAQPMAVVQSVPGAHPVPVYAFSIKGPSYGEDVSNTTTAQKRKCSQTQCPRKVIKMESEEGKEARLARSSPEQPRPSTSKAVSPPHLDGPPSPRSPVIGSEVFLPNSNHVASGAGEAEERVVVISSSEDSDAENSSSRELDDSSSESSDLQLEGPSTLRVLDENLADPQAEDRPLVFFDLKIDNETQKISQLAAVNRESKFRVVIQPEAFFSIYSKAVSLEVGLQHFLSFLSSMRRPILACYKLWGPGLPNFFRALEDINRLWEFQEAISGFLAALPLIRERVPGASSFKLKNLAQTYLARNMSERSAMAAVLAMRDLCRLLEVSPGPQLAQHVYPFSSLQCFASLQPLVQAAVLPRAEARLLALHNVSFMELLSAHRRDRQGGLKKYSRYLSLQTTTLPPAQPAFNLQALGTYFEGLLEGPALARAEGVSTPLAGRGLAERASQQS
inactive: IRAK-1-4 Inhibitor I 0.031 | ibrutinib 0.006 | [1] 0.052 | ralimetinib 0.045 | [2] 0.012 | [3] -0.025 | [4] -0.05 | pinometostat -0.021 | [5] 0.07 | [6] -0.035

PSMC3 (UniProt P17980)
inactive: IRAK-1-4 Inhibitor I -0.041 | ibrutinib -0.021 | [1] 0.023 | ralimetinib 0.016 | [2] 0.007 | [3] 0.048 | [4] -0.213 | pinometostat 0.025 | [5] 0.053 | [6] 0.023

POP1 (UniProt Q99575)
UniProt Q99575, sequence (Q99575 whole entry, looked up): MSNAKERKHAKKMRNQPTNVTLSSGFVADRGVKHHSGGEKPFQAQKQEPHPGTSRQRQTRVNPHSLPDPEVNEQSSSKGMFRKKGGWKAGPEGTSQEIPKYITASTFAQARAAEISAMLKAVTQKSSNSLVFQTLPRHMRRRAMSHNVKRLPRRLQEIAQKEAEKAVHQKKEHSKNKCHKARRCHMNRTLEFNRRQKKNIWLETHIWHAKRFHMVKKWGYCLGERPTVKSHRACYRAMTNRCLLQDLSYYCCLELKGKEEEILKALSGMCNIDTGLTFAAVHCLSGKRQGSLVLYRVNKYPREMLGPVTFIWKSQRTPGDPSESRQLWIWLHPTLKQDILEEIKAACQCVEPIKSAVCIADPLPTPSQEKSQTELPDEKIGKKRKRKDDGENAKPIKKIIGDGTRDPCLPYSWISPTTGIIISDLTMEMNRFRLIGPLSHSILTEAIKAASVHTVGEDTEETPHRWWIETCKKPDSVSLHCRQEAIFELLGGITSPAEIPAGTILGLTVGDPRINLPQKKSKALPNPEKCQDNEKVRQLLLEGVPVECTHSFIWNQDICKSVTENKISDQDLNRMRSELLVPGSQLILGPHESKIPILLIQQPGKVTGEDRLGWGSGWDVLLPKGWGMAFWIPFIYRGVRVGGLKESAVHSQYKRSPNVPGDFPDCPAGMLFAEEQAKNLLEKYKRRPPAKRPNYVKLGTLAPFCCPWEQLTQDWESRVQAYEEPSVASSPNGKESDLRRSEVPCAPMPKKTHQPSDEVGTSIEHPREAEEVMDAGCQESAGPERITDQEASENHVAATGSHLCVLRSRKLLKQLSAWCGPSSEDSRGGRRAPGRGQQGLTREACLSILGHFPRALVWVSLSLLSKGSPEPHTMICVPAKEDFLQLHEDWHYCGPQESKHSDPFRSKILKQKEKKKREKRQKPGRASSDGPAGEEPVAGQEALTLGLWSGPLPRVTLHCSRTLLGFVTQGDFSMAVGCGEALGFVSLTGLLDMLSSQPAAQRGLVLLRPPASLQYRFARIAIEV
inactive: IRAK-1-4 Inhibitor I -0.024 | ibrutinib 0 | [1] 0.001 | ralimetinib 0.029 | [2] -0.006 | [3] 0.013 | [4] -0.03 | pinometostat 0.003 | [5] 0.008
active: [6] -0.271

POLR3B (UniProt Q9NW08)
inactive: IRAK-1-4 Inhibitor I -0.121 | ibrutinib -0.048 | [1] 0.044 | ralimetinib 0.052 | [2] -0.116 | [3] -0.183 | [4] 0.055 | pinometostat 0.115 | [5] -0.035
active: [6] 0.297

PSMA3 (UniProt P25788)
UniProt P25788, sequence (P25788 whole entry, looked up): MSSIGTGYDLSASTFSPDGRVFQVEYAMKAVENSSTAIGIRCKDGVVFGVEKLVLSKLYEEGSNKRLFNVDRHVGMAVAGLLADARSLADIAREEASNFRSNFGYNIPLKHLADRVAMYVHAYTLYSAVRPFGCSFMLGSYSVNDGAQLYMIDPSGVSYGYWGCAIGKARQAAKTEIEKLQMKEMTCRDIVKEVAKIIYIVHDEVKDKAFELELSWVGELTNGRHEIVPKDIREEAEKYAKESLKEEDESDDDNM
inactive: IRAK-1-4 Inhibitor I -0.027 | ibrutinib -0.013 | [1] 0.008 | ralimetinib 0.037 | [2] 0.071 | [3] 0.102 | [4] -0.065 | pinometostat -0.033 | [5] -0.02 | [6] -0.014

PHLDB1 isoform 2 (UniProt Q86UU1)
active: [1] -0.832
inactive: IRAK-1-4 Inhibitor I 0.014 | ibrutinib -0.055 | ralimetinib 0.005 | [2] -0.053 | [3] -0.018 | [4] 0.016 | pinometostat -0.011 | [5] 0.091 | [6] 0.118
